Compounds with a hit are over-represented: about 3.1% of the library has one in this group of screens.
uPA generation = inhibitors of cell surface uPA generation | Potency, µM (top dose mostly 38.3 µM), most hits filed as inhibitors | cell surface uPA generation assay, qHTS | AID 540303 | hit rate 0.31% among 330,000; active = well fitted inhibition curve with a large enough effect; inconclusive = small, poorly fitted or top-dose-only effect; inactive = no such curve, though single readings can be large or run the other way; tested in mouse RAW 264.7 cells; note: nearly all actives have a fitted effect of over 55% in size
D3 ag = agonists of human D3 dopamine receptor. D3R DiscoveRx beta-arrestin cells, luminescence, 90 min. max activation, %. hit rate 0.58% among 410,000; in the data active = max activation above about 30%
Target sequence (P35462 whole entry, looked up): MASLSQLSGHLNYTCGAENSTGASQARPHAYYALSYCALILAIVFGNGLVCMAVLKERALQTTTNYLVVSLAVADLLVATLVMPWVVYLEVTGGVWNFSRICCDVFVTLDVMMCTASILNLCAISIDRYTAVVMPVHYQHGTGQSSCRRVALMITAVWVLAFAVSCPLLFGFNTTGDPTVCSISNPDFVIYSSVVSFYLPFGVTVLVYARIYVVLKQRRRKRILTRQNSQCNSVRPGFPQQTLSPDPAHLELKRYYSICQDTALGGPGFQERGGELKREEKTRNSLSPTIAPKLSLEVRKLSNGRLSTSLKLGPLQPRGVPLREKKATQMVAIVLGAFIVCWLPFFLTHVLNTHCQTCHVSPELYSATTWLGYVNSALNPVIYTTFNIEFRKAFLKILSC
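Agonist-mode cell screen: cells plated at 1500/well and incubated overnight at 37 °C, then exposed to library compounds for 90 min at 37 °C. Detection reagent was added for 30–60 min at room temperature, and luminescence was read.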
DRD3 antagonist = blocks the human D3 dopamine receptor; P35462; D3R cells, DiscoveRx beta-arrestin luminescence, antagonist mode; stronger effect = lower value; max response, negative = inhibition, %; hit rate 2.5% among 360,000; AID 652054; in the data active = max response below about -50%; inconclusive = no clear call, values can overlap the other calls
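Cells expressing the human receptor were seeded at 1500 cells/well, incubated overnight at 37 degrees C in 5% CO2, then exposed to library compounds with dopamine controls for 90 minutes at 37 degrees C before luminescent detection.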
RGS4 inh = inhibitors of human regulator of G protein signaling 4; hit rate 0.039% among 390,000; Potency, µM (highest dose often 114 µM), actives largely listed as inhibitors; Transcreener GDP fluorescence polarization, RGS4-accelerated GTP hydrolysis; active = well fitted inhibition curve with a large enough effect; inconclusive = small, poorly fitted or top-dose-only effect; inactive = no such curve, though single readings can be large or run the other way; note: nearly all actives have a fitted effect of over 75% in size
Target sequence (P49798 whole entry, looked up): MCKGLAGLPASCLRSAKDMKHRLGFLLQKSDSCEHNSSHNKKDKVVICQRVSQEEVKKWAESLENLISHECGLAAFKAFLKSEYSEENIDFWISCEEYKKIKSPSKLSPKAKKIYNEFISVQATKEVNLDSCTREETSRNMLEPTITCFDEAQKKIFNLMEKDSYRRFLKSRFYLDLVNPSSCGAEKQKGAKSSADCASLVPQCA
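MLSMR compounds (23 nl, pin-transferred) preincubated 10 min at room temperature with a 500nM (2x) first reagent, then RGS4 at 900nM (2x) plus Transcreener GDP mix added; fluorescence polarization (620/688 nm) read before and after 90 min at 30 °C.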
A number is an active result; - = inactive; ? = inconclusive; . = no result shown; [ ] = another dose, or the depositor's remark.

SMILES	uPA generation	D3 ag	DRD3 antagonist	RGS4 inh
CCc1ccc(NC(=O)CCCn2nc(C)c3c(C)n(-c4ccccc4)nc3c2=O)cc1	.	-	.	-
COc1cccc(C2CC(=O)Nc3c2c(=O)n(C)c2ncnn32)c1OC (configuration not stated)	.	-	.	-
O=C(NCCS(=O)(=O)N1CCN(c2cccc(Cl)c2)CC1)C(c1ccccc1)c1ccccc1	.	-	.	-
COC(=O)C(c1ccccc1Cl)N1CCc2sccc2C1 (configuration not stated)	.	-	.	.
Cn1c(=O)cc(SCC(=O)NCCCN2CCN(c3ccc(F)cc3)CC2)c2ccccc21	-	-	-69	-
COc1ccccc1N1CCN(CCCCNC(=O)c2ccc3ccccc3c2)CC1	-	.	.	-
Cc1ccccc1CN1CCC(n2nccc2NC(=O)CCCc2ccccc2)CC1	-	-	-80	-
Cc1oc(-c2ccccc2F)nc1CN1CCC(C(=O)NCc2cccs2)CC1	-	-	-52	-
COc1ccc(CNC(=O)c2ccc3c(c2)NC(=O)C(CS(=O)(=O)Cc2ccccc2Cl)N3)cc1 (configuration not stated)	.	-	.	-
Cc1cc(=O)oc2cc(OCC(=O)NC(Cc3c[nH]c4ccc(O)cc34)C(=O)O)c(Cl)cc12 (configuration not stated)	-	31	-	-
O=C1CC(=O)OC(c2ccc([N+](=O)[O-])cc2)O1	.	-	-86.6	.
COc1ccc(C(=O)CSc2nc(-c3ccccn3)nc(C)c2Cl)cc1	-	-	-60	-
Cc1ccc(S(=O)(=O)c2nc(NCCN(C)C)sc2Cl)cc1	-	-	-68	-
COCCNC(=O)CCCCCn1c(=S)[nH]c2ccccc2c1=O	-	-	-	-
CN(Cc1cn(-c2ccccc2)nc1-c1cc2ccccc2o1)C(=O)CCC(=O)O	-	46	-	?
Cc1ccc(CN2CCC(C(=O)c3ccc(F)cc3)CC2)cc1	.	-	-122	.
COc1ccc(/C=N/c2oc(-c3ccccc3)cc2C#N)cc1OC	-	-	-52	-
N#Cc1nc(COc2ccccc2Cl)oc1NCCc1ccccc1	.	-	.	-
CN1CCN(C(=O)c2ccccc2N(Cc2ccccc2)S(=O)(=O)c2ccccc2)CC1	.	-	-60	-
CC(NC(=O)Nc1ccc([N+](=O)[O-])cc1)C(c1ccccc1)N1CCOCC1 (configuration not stated)	-	-	-	-
C=CCN1C(=O)/C(=C\C=C2\N(C)c3ccccc3C2(C)C)SC1=S	-	-	-	-
CC(C)(C)n1nnnc1C(c1ccccc1)N1CCN(c2ccccc2)CC1 (configuration not stated)	.	-	-	.
Cc1c(C(=O)N2CCN(S(=O)(=O)c3ccccc3)CC2)oc2ccc(Br)cc12	-	-	-	-
O=C(Cn1c(SCC(=O)N2CCc3ccccc32)nc2ccccc21)NC1CCCC1	-	-	-76	-
Cc1ccsc1/C=C/c1ccc2cccc(O)c2n1	.	-	?	-
SMILES	uPA generation	D3 ag	DRD3 antagonist	RGS4 inh
Cc1ccc(C2CC(c3ccccc3)=NN2C(=S)Nc2ccccc2)o1 (configuration not stated)	-	-	-51	?
COCCCOc1cc(C[C@@H](C[C@H](N)[C@@H](O)C[C@H](C(=O)NCC(C)(C)C(N)=O)C(C)C)C(C)C)ccc1OC	.	-	.	.
O=C(N/N=C/c1ccc([N+](=O)[O-])s1)c1ccccc1	-	-	?	-
O=c1cc(CN2CCN(c3ccccc3F)CC2)c2cc3c(cc2o1)CCCC3	.	-	-62	-
Cc1ccccc1C1C(C#N)=C2N=C(N)c3ccccc3N2C2=C1C(=O)CCC2 (configuration not stated)	-	-	-	-
O=[N+]([O-])c1cc([N+](=O)[O-])c2nonc2c1Nc1ccc(O)cc1	11µM	-	-	-
O=C(CSc1ccccn1)Nc1nonc1[N+](=O)[O-]	?	-	-70	-
O=C(CSc1nnc(NC(=O)c2c(F)cccc2F)s1)NCc1ccco1	-	-	-	-
CCN1C(=O)[C@H]2[C@H]3CN=C(SCc4ccc(Cl)cc4)N3[C@@](Cc3ccccc3)(C(=O)OC)[C@H]2C1=O	-	-	-63	-
CC(C)NC(=O)C1(C)CCN1Cc1ccc(Cl)cc1 (configuration not stated)	.	-	-	.
CCOC(=O)C1CCN(C(=O)C2CCN(c3nnc(C)c4c(C)n(-c5ccccc5)nc34)CC2)CC1	.	-	.	-
O=C(N/N=C/c1ccc([N+](=O)[O-])s1)C(O)c1ccccc1 (configuration not stated)	10µM	-	-	-
COCCNC(=O)C1(C)CCCN(C(=O)c2cnc3ccccc3n2)C1 (configuration not stated)	.	-	-	.
CCN1CCc2nc(N)sc2C1	-	40	-	?
CC(NC(=O)Nc1ccc(Cl)c(Cl)c1)C(c1ccccc1)N1CCOCC1 (configuration not stated)	5.01µM	-	-	-
COc1ccc(NC(=O)CSc2nnc(Cc3cccs3)n2-c2ccc(C)cc2)cc1	.	80.8	-	-
CCCCCCCCN1C(=O)[C@H](CC(=O)NCc2ccc(C)o2)C[C@@]2(C(=O)OC)CC(C)(C)CC=C12	.	-	-	.
CCn1c2c(c3cc(OCC(C)C)ccc31)CCCC2=O	-	-	-	-
CCc1c(C)nc2nncn2c1NCc1ccc(Cl)cc1	.	-	.	-
N[C@H](C(=O)O)[C@@H](O)c1ccc(O)c(O)c1	.	-	.	.
Nc1nc(Nc2ccccc2F)nc(N2CCCC2)c1[N+](=O)[O-]	-	-	-	-
Cc1ccc(OC(=O)CSc2nnc(-c3cccs3)o2)c(C)c1	.	-	.	-
O=[N+]([O-])c1cc([N+](=O)[O-])c2nonc2c1Nc1ccccc1O	5.6µM	-	-	-
COc1cccc(OCC(O)CN2CCC(CN3C(=O)c4cccc5cccc(c45)C3=O)CC2)c1 (configuration not stated)	-	-	-52.0	-
C=CCN1c2ccccc2[C@]23C[C@@H](C(=O)OC)N(C(=O)c4ccc(Br)cc4)C2=NC(C(=O)OC)=C(C(=O)OC)[C@H]13	5.6µM	-	-	-
SMILES	uPA generation	D3 ag	DRD3 antagonist	RGS4 inh
O=C(CNC(=O)c1cccc(Br)c1)N/N=C/c1cccs1	-	-	-	-
CC(=O)OC(C)OC(=O)C(C)c1ccc(-c2ccccc2)c(F)c1 (configuration not stated)	.	-	.	.
Cc1[nH]c(C)c(S(=O)(=O)Nc2cccc(Cl)c2C)c1C(=O)N1CCCCC1	-	-	-51	-[11.4 µM]
CC1Nc2ncnc(N3CCOCC3)c2N(Cc2ccc(Cl)cc2)C1=O (configuration not stated)	-	-	?	-
COc1ccc2[nH]c(=O)c(CN(c3ccccc3)S(=O)(=O)c3ccccc3)cc2c1	-	33	-	-
COc1cc(-c2noc(C)c2C#Cc2ccccn2)cc(OC)c1OC	0.35µM	-	-	-
O=C(CSC1=NCCN1)Nc1cccc([N+](=O)[O-])c1	-	-	-64.5	-
COc1ccccc1-c1cc(C(=O)NCc2ccc(F)cc2)no1	-	-	?	-
Cc1ccc(NC(=O)CN2CCN(C(=O)c3ccco3)CC2)cc1S(=O)(=O)N(C)C	-	51	-	-

Assay outcomes: PubChem BioAssay, National Center for Advancing Translational Sciences (NCATS)
